PubChem BioAssay (NCATS)
Records with an inconclusive call do not appear. The source made the active and inactive calls. Unless noted, the call rests on the fitted dose curve; in most records, active means well fitted curve in the direction sought with a large enough effect; inconclusive means small, poorly fitted or top-dose-only effect, or another doubt; inactive means no such curve, though single readings can be large; an effect the other way counts as inactive or inconclusive.

Key:
[1] = biological target: Rap guanine nucleotide exchange factor 3 (Homo sapiens) (UniProt O95398); test: Confirmatory qHTS for antagonist of cAMP-regulated guanine nucleotide exchange factor 3 (EPAC1) (AID 1645880); conditions: EPAC1 Rap1B-BODIPY-GDP exchange, fluorescence; activity, negative = inhibition: at 115 µM (top of the series); further: nearly all actives have a fitted effect of over 55% in size; further: potency means the concentration at half of the fitted maximal effect;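 on activity, negative = inhibition: plate controls were DMSO only for no effect and full effect of the ATA control for full effect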
Rap guanine nucleotide exchange factor 3 (Homo sapiens), sequence (O95398 whole entry, looked up): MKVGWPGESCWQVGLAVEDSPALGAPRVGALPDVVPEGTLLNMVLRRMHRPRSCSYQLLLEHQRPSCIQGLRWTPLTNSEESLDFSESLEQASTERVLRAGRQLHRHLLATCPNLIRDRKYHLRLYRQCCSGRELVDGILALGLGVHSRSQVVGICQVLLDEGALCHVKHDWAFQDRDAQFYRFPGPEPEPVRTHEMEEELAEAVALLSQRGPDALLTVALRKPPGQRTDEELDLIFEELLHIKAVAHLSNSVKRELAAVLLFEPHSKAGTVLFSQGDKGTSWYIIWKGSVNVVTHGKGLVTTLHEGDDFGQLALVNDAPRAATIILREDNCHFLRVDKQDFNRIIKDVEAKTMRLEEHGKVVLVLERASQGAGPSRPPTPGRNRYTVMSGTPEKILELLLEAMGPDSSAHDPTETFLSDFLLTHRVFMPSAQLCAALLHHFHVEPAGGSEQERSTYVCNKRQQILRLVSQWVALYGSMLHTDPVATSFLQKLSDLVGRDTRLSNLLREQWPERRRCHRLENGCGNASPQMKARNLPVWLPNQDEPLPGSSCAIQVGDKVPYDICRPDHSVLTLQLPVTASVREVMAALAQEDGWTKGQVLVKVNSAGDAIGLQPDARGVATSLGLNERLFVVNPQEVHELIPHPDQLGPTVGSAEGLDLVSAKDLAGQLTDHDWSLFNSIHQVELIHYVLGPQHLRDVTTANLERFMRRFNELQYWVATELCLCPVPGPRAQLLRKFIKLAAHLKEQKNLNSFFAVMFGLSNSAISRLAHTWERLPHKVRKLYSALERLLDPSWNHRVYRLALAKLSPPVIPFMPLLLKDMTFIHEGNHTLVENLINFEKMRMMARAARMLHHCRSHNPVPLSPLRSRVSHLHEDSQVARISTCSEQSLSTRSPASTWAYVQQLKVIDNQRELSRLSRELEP
How it was run: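 Nucleotide exchange uses 100 nM EPAC1, 250 nM RAP1B-BODIPY-GDP and 50 uM GDP, with compounds in a concentration-titration series. After 5 min at room temperature, fluorescence (480 nm ex/540 nm em) is read every 5 min for 30 min. Data are normalized to control ATA and DMSO.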

[2] = biological target: Rap guanine nucleotide exchange factor 3 (Homo sapiens) (UniProt O95398); test: Confirmatory qHTS for agonist of cAMP-regulated guanine nucleotide exchange factor 3 (EPAC1) (AID 1645881);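 further: EPAC1 catalysed release of BODIPY-GDP from Rap1B seen as fluorescence loss; 100% = effect of cAMP agonist control; nearly all actives have a fitted effect of over 75% in size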
[3] = biological target: Rap guanine nucleotide exchange factor 4 (Homo sapiens) (UniProt Q8WZA2); test: Confirmatory qHTS for agonist of cAMP-regulated guanine nucleotide exchange factor 4 (EPAC2) (AID 1645884);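 further: nucleotide exchange releases bodipy-GDP from Rap1 and this lowers its fluorescence; on the % scale 0 is the no-effect control and ±100 the full control effect; nearly all actives have a fitted effect of over 65% in size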
Rap guanine nucleotide exchange factor 4 (Homo sapiens), sequence (Q8WZA2 whole entry, looked up): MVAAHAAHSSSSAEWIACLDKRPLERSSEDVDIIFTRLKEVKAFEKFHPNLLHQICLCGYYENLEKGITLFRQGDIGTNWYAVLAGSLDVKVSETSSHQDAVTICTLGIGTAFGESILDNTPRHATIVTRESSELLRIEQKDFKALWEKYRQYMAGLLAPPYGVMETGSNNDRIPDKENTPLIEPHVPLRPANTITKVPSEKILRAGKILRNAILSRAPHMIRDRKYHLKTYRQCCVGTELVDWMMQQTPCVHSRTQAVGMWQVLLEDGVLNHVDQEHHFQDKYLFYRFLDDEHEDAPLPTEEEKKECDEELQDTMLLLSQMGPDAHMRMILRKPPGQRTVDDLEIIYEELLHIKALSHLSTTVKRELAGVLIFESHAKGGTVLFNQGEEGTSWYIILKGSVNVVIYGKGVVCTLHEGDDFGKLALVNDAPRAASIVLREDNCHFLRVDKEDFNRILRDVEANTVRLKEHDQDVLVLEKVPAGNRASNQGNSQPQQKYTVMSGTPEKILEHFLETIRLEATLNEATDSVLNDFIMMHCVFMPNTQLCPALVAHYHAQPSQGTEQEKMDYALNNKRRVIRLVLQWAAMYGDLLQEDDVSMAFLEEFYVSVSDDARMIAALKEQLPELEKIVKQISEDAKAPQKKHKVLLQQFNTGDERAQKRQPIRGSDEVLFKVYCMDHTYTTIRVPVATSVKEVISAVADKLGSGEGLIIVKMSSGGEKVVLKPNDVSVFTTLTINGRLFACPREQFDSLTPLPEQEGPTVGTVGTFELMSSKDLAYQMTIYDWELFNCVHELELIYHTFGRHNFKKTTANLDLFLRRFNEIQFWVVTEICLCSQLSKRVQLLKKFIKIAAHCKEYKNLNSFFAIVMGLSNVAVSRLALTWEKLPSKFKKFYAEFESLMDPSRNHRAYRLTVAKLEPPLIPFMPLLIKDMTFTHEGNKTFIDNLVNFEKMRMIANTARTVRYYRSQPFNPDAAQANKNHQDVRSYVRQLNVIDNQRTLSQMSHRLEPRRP

[4] = biological target: Rap guanine nucleotide exchange factor 3 (Homo sapiens) (UniProt O95398); test: Counterscreen qHTS for agonist of cAMP-regulated guanine nucleotide exchange factor 3 (EPAC1) (AID 1645889); further: % of control where 0% means no effect; nearly all actives have a fitted effect of over 40% in size
How it was run: (§1)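 Rap1B-BODIPY-GDP 250 nM + GDP 50 uM; cpds 7-pt, final 9.74 nM–152 uM (activator mode) or from 7.32 nM upwards (inhibitor mode); RT; FI 480/540 nm at 5 and 30 min, then ± cAMP, reread.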

[5] = AP1 Signaling Pathway (AID 357; active means well fitted curve in either direction with a large enough effect, not every such curve was filed as active;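 further: ME-180 reporter cells stimulated with EGF at its EC50 level; on the % scale 0 is the no-effect control and ±100 the full control effect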); conditions: ME-180 AP-1-bla reporter, EGF-induced, beta-lactamase ratio, 5 h; at 7.69 µM (top of the series) unless noted
How it was run: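 A ratiometric CCF4 readout (405 nm excitation; 460 and 530 nm emission) quantified AP-1-driven beta-lactamase in ME-180 cells after 5 h with compound and EC50 EGF; AC50 values were derived for activators and inhibitors.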

[6] = NFAT Signaling Pathway (AID 444; active means well fitted curve in either direction with a large enough effect, not every such curve was filed as active;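 further: carbachol stimulus at about its EC50 of 1 µM final; on the % scale 0 is the no-effect control and ±100 the full control effect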); conditions: Jurkat NFAT-bla M1, carbachol, beta-lactamase ratio, 5 h; at 7.69 µM (top of the series) unless noted
How it was run: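 Read-out: CCF4 FRET ratio (460 nm/530 nm) after 1 h RT dye loading, used for %activity and AC50 from titration series. Cells: Jurkat NFAT-β-lactamase/M1 line, treated with compound plus 1 uM carbachol for 5 h, 37 °C.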

[7] = Stat Signaling Pathway (AID 446; active means well fitted curve in either direction with a large enough effect, not every such curve was filed as active;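 further: ME-180 cervical cancer cells given 40 pM IL-6 alongside compound; SIE-controlled beta-lactamase reporter measured as 460/530 nm FRET emission ratio; on the % scale 0 is the no-effect control and ±100 the full control effect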)
How it was run: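 Reporter line: ME-180 cervical carcinoma, SIE-beta-lactamase. Treatment: compound with 40 pM IL-6, 5 hrs, 37 C, in low-serum OPTI-MEM with 10 mM HEPES pH 7.3. Detection: 460/530 nm fluorescence.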

[8] = biological target: Rap guanine nucleotide exchange factor 3 (Homo sapiens) (UniProt O95398); test: Counterscreen qHTS for antagonist of cAMP-regulated guanine nucleotide exchange factor 3 (EPAC1) (AID 1645888);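 further: fluorescence loss as bound BODIPY-GDP is released from Rap1B; % of control where 0% means no effect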
How it was run: as §1

[9] = biological target: Lysosomal acid glucosylceramidase (Homo sapiens) (UniProt P04062); test: Glucocerebrosidase-p2 (AID 348; in the data active means potency below about 10 µM; further: potency means the concentration at half of the fitted maximal effect); conditions: purified GBA, blue fluorogenic substrate, 40 min
Lysosomal acid glucosylceramidase (Homo sapiens), sequence (P04062 whole entry, looked up): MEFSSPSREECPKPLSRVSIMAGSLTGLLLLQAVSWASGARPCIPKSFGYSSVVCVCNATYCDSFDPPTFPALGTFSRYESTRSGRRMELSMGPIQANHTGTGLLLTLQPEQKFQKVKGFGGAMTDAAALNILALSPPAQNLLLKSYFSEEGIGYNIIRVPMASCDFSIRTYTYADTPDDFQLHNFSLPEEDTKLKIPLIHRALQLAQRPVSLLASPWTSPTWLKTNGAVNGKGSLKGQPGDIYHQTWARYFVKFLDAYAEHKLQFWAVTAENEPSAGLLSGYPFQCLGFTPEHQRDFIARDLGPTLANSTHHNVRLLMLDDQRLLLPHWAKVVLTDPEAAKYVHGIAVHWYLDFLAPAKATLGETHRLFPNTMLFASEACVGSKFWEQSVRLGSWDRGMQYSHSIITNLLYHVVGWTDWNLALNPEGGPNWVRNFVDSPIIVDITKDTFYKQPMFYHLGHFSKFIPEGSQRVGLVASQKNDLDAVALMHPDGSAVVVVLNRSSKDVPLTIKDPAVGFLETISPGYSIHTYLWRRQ
How it was run: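 Compounds titrated from 0.6 nM upwards against 0.2 nM enzyme in pH 5.9 citric acid/KH2PO4, taurocholate, tween-20; blue fluorogenic substrate 80 uM, 40 min room temperature, stopped and read Ex 365/Em 440 for AC50.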

[10] = biological target: Glucocorticoid receptor (Homo sapiens) (UniProt P04150); test: GR-GFP Redistribution (AID 450;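 active means compounds whose dose series gives a full or clear partial fitted curve of increased nuclear translocation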; further: potency means the concentration at half of the fitted maximal effect); conditions: U2OS GR-GFP nuclear translocation, laser cytometry, 2 h
Glucocorticoid receptor (Homo sapiens), sequence (P04150 whole entry, looked up, the tested form may be a part): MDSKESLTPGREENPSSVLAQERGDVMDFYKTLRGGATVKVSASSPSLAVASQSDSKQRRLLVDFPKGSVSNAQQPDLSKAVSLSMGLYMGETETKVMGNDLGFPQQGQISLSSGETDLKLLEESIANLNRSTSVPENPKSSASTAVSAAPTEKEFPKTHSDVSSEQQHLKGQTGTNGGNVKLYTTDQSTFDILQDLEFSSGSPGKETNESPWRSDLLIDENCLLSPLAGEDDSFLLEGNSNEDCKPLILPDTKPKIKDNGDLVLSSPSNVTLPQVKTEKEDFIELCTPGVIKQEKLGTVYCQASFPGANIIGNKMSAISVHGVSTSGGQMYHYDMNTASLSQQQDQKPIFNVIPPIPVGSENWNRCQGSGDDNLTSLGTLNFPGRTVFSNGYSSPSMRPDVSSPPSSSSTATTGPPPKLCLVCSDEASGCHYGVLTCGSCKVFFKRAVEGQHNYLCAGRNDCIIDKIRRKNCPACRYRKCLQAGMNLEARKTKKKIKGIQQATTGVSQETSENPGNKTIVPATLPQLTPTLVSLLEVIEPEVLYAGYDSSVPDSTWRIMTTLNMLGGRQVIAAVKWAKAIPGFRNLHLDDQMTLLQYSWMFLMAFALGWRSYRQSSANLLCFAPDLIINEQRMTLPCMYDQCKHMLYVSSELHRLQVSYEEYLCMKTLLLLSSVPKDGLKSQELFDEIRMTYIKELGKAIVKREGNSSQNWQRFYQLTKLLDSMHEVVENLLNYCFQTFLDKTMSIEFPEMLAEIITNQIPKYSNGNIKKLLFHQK

[11] = biological target: Glucocorticoid receptor (Homo sapiens) (UniProt P04150); test: GR-EFC Redistribution (AID 451; calls by dose curve; further: potency means the concentration at half of the fitted maximal effect); conditions: CHO-K1 GR-EFC translocation, beta-gal luminescence, 2 h
How it was run: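 Translocation of GR-ED fusion to nuclear EA restores b-gal, read by luminescence after 1 h room-temperature detection. Engineered CHO-K1 biosensor cells, 1,000/well, exposed 2 h at 37 C to titrations up to 46 uM final.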

[12] = biological target: Mitogen-activated protein kinase 10 (Mus musculus) (UniProt Q61831); test: JNK3 AlphaScreen Assay (AID 530; active means well fitted curve in either direction with a large enough effect, not every such curve was filed as active;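 further: kinase came from lysate of stimulated human HepG2 cells; signal reports phosphorylation of biotinylated GST-cJun 1-79 at Ser73 with 10 µM ATP; on the % scale 0 is the no-effect control and ±100 the full control effect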)
How it was run: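 Compound titrations were preincubated 15 minutes at room temperature with substrate, antibody and pre-activated JNK3-containing HepG2 lysate. Reactions were started with 10 uM ATP and stopped with EDTA-containing bead buffer for AlphaScreen detection.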

[13] = biological target: Cytochrome P450 1A2 (Homo sapiens) (UniProt P05177); test: p450-cyp1a2 (AID 410; calls by dose curve; further: potency means the concentration at half of the fitted maximal effect)
How it was run: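 Luminescent readout of luciferin formed from Luciferin-ME by human CYP1A2; data normalized against complete inhibition by 57 uM furafylline. Enzyme 20nM, substrate 100uM at Km, 100mM KPO4 buffer, 60 min reaction at room temperature.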

[14] = biological target: Cytochrome P450 2C9 (Homo sapiens) (UniProt P11712); test: qHTS Assay for Inhibitors and Substrates of Cytochrome P450 2C9 (AID 883); further: on the % scale 0 is the no-effect control and ±100 the full control effect; nearly all actives have a fitted effect of over 60% in size
Cytochrome P450 2C9 (Homo sapiens), sequence (P11712 whole entry, looked up): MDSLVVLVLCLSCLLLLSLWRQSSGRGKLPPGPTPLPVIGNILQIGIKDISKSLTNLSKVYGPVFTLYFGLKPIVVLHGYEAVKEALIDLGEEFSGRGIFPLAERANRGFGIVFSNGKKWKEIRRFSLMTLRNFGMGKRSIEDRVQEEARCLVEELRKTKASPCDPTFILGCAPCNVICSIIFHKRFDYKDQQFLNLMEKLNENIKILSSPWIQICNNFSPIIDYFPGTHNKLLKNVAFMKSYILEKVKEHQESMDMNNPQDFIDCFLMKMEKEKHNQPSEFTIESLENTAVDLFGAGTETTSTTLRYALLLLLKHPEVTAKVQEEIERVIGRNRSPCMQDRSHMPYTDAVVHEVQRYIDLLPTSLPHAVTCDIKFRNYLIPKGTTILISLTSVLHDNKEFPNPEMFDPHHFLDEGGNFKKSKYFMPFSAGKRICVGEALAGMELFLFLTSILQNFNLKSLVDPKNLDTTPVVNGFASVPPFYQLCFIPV
How it was run: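 Turnover of Luciferin-H (100uM, KM) by 10nM human CYP2C9 was measured over 60 min at 37C with NADPH regeneration; inhibitors and some substrates reduce luminescence. Data normalized to sulphaphenazole 57uM.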

[15] = biological target: Cytochrome P450 3A4 (Homo sapiens) (UniProt P08684); test: qHTS Assay for Inhibitors and Substrates of Cytochrome P450 3A4 (AID 884); further: nearly all actives have a fitted effect of over 50% in size; further: potency means the concentration at half of the fitted maximal effect
Cytochrome P450 3A4 (Homo sapiens), sequence (P08684 whole entry, looked up): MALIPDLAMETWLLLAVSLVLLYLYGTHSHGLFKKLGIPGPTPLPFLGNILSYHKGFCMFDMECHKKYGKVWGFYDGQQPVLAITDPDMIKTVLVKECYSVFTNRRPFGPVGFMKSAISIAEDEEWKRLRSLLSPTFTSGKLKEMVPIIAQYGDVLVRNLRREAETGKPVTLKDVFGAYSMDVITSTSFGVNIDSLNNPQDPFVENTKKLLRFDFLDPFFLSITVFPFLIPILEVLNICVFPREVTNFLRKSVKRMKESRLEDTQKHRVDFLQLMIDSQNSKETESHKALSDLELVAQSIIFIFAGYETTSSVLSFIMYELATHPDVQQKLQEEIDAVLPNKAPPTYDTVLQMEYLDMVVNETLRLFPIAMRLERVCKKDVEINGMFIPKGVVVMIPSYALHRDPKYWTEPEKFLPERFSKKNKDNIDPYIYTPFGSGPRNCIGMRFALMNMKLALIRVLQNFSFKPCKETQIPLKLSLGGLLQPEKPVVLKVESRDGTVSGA
How it was run: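 20 nM human CYP3A4 with 25 uM Luciferin-PPXE (at KM) in 200 mM KPO4, preincubated 10 min with compound; NADPH regeneration started a 60 min RT reaction. Luciferin detected by luminescence, normalized to 57 uM ketoconazole as full inhibition.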

[16] = biological target: Cytochrome P450 2D6 (Homo sapiens) (UniProt P10635); test: qHTS Assay for Inhibitors and Substrates of Cytochrome P450 2D6 (AID 891);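 further: luciferin methyl ether substrate demethylated by CYP2D6 with NADPH regeneration; on the % scale 0 is the no-effect control and ±100 the full control effect; nearly all actives have a fitted effect of over 60% in size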
How it was run: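 Human CYP2D6 (5 nM) with 30 uM Luciferin-ME EGE (at Km) in 100 mM KPO4, compound preincubated 10 min, then NADPH regeneration system for 60 min at room temperature. Luciferin read by luminescence; normalized to 1.43 uM quinidine.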

[17] = biological target: Cytochrome P450 2C19 (Homo sapiens) (UniProt P33261); test: qHTS Assay for Inhibitors and Substrates of Cytochrome P450 2C19 (AID 899); further: potency means the concentration at half of the fitted maximal effect; nearly all actives have a fitted effect of over 60% in size
How it was run: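 Reactions contain 5nM enzyme, 10uM Luciferin-H EGE (KM) and 50mM KPO4; compound preincubates 10 min at 37C, NADPH regeneration starts turnover for 60 min. Luminescence after detection reagent gives activity.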

[18] = biological target: Ubiquitin carboxyl-terminal hydrolase 1 (Homo sapiens) (UniProt O94782); test: Inhibitors of USP1/UAF1: Pilot qHTS (AID 504865); further: nearly all actives have a fitted effect of over 35% in size; further: potency means the concentration at half of the fitted maximal effect
Ubiquitin carboxyl-terminal hydrolase 1 (Homo sapiens), sequence (O94782 whole entry, looked up): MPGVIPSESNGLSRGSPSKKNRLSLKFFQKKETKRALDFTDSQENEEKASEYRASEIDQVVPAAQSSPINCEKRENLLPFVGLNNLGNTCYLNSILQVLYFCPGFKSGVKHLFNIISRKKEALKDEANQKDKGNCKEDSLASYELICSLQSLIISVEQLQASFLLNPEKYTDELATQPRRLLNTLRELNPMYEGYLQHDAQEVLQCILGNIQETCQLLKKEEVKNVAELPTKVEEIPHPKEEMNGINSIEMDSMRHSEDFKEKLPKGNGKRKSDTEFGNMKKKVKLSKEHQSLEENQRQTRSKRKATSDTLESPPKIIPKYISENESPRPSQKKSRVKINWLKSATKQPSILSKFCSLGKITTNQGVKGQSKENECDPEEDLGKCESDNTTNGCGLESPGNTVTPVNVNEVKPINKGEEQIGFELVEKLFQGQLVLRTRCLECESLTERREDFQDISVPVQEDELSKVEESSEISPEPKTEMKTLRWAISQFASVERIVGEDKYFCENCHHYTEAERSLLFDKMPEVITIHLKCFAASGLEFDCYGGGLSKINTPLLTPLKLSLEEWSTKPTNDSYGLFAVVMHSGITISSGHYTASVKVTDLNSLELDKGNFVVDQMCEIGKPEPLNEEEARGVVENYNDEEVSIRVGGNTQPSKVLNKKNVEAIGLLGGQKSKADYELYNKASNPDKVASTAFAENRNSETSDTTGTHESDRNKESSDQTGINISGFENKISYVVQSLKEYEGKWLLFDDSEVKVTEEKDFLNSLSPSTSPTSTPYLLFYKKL
How it was run: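 Enzyme-free wells gave the negative control, while test wells held 1nM USP1/UAF1 preincubated with compound for 15 min at room temperature. Ub-Rho at 150nM final started the reaction, and fluorescence at 480/540 nm was recorded kinetically.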

[19] = Confirmation and Secondary Assay for Modulators of Hemoglobin Beta Chain Splicing at IVS2 654 locus (AID 910);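 further: HeLa cells stably carrying EGFP split by mutant beta-globin IVS2-654 intron; per-well total GFP intensity by laser scanning cytometry after 2-day treatment; % of control where 0% means no effect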
How it was run: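 Readout: per-well total peak green fluorescence (488 nm ex, 500–520 nm em) from objects 5–250 µm, reflecting correct splicing of an EGFP-654 reporter. Compounds were applied for 2 days at 37 °C to overnight-plated HeLa EGFP-654 cells; controls were DMSO and 500 nM IVS2-654 PNA.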

[20] = Confirmation and Secondary Assay for Modulators of Hemoglobin Beta Chain Splicing at IVS2 705 locus (AID 930);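 further: HeLa cells stably expressing the EGFP-705 splicing reporter; % of control where 0% means no effect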
How it was run: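 Restored EGFP fluorescence after 2-day compound exposure reports splicing correction in IVS2-705 EGFP reporter HeLa cells; positive control was 500 nM splice-blocking PNA oligo. Signal measured as well total peak GFP intensity (488 nm excitation).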

[21] = biological target: DNA dC->dU-editing enzyme APOBEC-3G (Homo sapiens) (UniProt Q9HC16); test: qHTS for inhibitors of Vif-A3G interactions: Validation (AID 588379); further: 0% is about no effect
How it was run: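 HeLa cells stably expressing Vif and A3G-eYFP, 700 cells/well, incubated overnight at 37 deg C, then exposed to compound overnight at 37 deg C. Inhibition of Vif-mediated degradation read as increased yellow fluorescence (Ex 488/Em 500-530) by laser-scanning cytometry.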

[22] = biological target: Tumor susceptibility gene 101 protein (Homo sapiens) (UniProt Q99816); test: qHTS Assay for Iinhibitors of HIV-1 Budding by Blocking the Interaction of PTAP/TSG101: Hit Validation (AID 651600); further: potency means the concentration at half of the fitted maximal effect; nearly all actives have a fitted effect of over 70% in size
How it was run: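 Measuring PTAP–Tsg101 interaction by FP: protein at 10 uM and fluorescent peptide at 50 nM (final), buffer 10 mM HEPES pH 7.5 with 0.15 M NaCl, 3 mM EDTA, 0.1 mM TCEP, 0.01% Tween 20; 20 min incubation, r.t.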

[23] = biological target: Rap guanine nucleotide exchange factor 4 (Homo sapiens) (UniProt Q8WZA2); test: Confirmatory qHTS for antagonist of cAMP-regulated guanine nucleotide exchange factor 4 (EPAC2) (AID 1645885); further: on the % scale 0 is the no-effect control and ±100 the full control effect; nearly all actives have a fitted effect of over 25% in size

O=C(O)Cc1ccc(C(=O)c2ccc(Cl)cc2Cl)s1
inactive: Potency [1] | Potency [2] | Potency [3] | Potency [4]

CCOCCCn1c(=N)c(S(=O)(=O)c2ccccc2)cc2c(=O)n3cc(C)ccc3nc21
inactive: Potency [1] | Potency [2] | Potency [3] | Potency [4]

C=CCn1c(SCc2cc([N+](=O)[O-])cc3c2OCOC3)nc2cc(C(=O)O)ccc2c1=O
inactive: Potency [2] | Potency [3] | Potency [4]
active: Potency [1] 75.7 µM

O=C(c1ccco1)N1N=C2CCCCCC2C1(O)C(F)(F)F (stereo not given)
inactive: Potency [1] | Potency [2] | Potency [3] | Potency [4]

O=C(CN1CCCCC1)Nc1cc(Cl)ccc1Oc1ccccc1
inactive: Potency [1] | Potency [2] | Potency [3] | Potency [4]

O=C(/C=N/O)NCCCN1CCOCC1
inactive: activity change, negative = inhibition [5] -1.51% [at 17.2 µM] | activity change, negative = inhibition [6] 14.3% [at 17.2 µM] | outcome [7] | Potency [1] | Potency [2] | Potency [3] | Potency [8]

O=c1cc2oc3cc(O)c(O)cc3c(-c3ccccc3[N+](=O)[O-])c-2cc1O
inactive: Potency [2] | Potency [3] | Potency [4]
active: Potency [1] 10.7 µM

COc1ncc2nc(-c3ccccc3)c(=O)n(Cc3cccs3)c2n1
inactive: Potency [9] > 11.4 µM | activity change, negative = inhibition [5] 3.51% | activity change, negative = inhibition [6] -14.6% | outcome [7] | Potency [10] > 9.22 µM | Potency [11] > 46 µM | Potency [12]

Cc1ccccc1-c1ccc2ncnc(N3CCOCC3)c2c1
active: Potency [13] 1.26 µM | Potency [17] 1.58 µM
inactive: Potency [9] > 11.4 µM | activity change, negative = inhibition [5] -27.7% | activity change, negative = inhibition [6] 20.5% | Potency [11] > 46 µM | Potency [12] | activity change, negative = inhibition [14] -24.2% [at 2.29 µM] | Potency [15] | Potency [16] | Potency [18]

COc1cc(C)c2c(=O)cc(-c3ccccc3)oc2c1
active: Potency [15] 12.6 µM
inactive: Potency [19] | Potency [20]

CC(=O)Oc1c2c(c3c(c1CC=C(C)C)O[C@@]14C(=CC5CC1C(C)(C)OC4(C/C=C(\C)C(=O)O)C5=O)C3=O)OC(C)(CCC=C(C)C)C=C2 (stereo not given in full)
inactive: Potency [19] | Potency [20]
active: Potency [18] 31.6 µM

COc1ccc(C2OCC3(COC(C)=O)C(C)C=C(C)C2C3C)cc1 (stereo not given)
inactive: outcome [21]

Oc1ccc2ccccc2c1-c1sc(Nc2ccccc2)n[n+]1-c1ccc(F)cc1
active: Potency [22] 10.3 µM
inactive: Potency [4]

Cc1ccc(S(=O)c2ccc([N+](=O)[O-])c3nonc23)cc1 (stereo not given)
active: Potency [1] 23.9 µM
inactive: Potency [2] | Potency [23] | Potency [8]

CCOc1ccc(-n2cnc3scc(-c4ccc(OC)c(OC)c4)c3c2=O)cc1
inactive: Potency [1] | Potency [2] | Potency [23] | Potency [8]

O=C1/C(=C\c2cccnc2)Sc2ccccc21
inactive: Potency [1] | Potency [2] | Potency [23] | Potency [8]
